Bioassay records: PubChem, several laboratories
Lmaj promast: inhibitors of Leishmania major promastigote growth | inhibition, % at 10 µM | Leishmania major promastigotes, resazurin fluorescence viability | 200,000 compounds, 9% hits; in the data active means inhibition above about 50%;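 further: promastigotes grown with compound for 44 hours at 28 °C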
Ins promoter up: MIN6 insulin promoter up-regulation; MIN6 insulin promoter-GFP reporter, high-content imaging; stronger effect = higher value; z-score at 5 µM; 190,000 compounds, 0.3% hits; AID 1625;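 active means z-score above 3 at 5 µM with at least 500 cells counted in the well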
HCT116 PTEN-null: PTEN-deleted cell growth suppression; HCT116 PTEN-null viability, CellTiter-Glo, 60 h; stronger effect = lower value; viability, % at 10 µM; 140,000 compounds, 1.2% hits; AID 827;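 active means viability at or below a set limit, 4 SD under the median of all tested compounds, cut at about 3.7% in these data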;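 further: PTEN knockout HCT116 line with beta catenin targeted HCT116 as companion control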
bCat KO growth: beta-catenin-lacking colon tumor cell growth suppression; HCT116 beta-catenin knockout viability, CellTiter-Glo, 60 h; stronger effect = lower value; AID 818; 140,000 compounds, 1.5% hits; viability, % at 10 µM;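 active means viability at or under a set limit, the compound median less 4 SD, cut at about 6% in these data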;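 further: 0% = Hyamine 1622 control at 20 µM and 100% = untreated cell control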
Autophagy HCS: autophagy modulation, high-content screen; 190,000 compounds, 0.98% hits; AID 463193; calls only at 10 µM (by protocol); MEF GFP-LC3 puncta imaging; test concentration mostly 10 µM;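 active means percentage of spot-positive cells more than 3 SD above its plate mean, without a fluorescence outlier flag or 80% toxicity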;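 further: spot-positive cell cutoff set from DMSO-treated cells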
Insulin prom inh: TRM-6 insulin promoter activity inhibition; TRM-6 cells (human fetal islet line), insulin promoter-eGFP reporter, imaging; reporter expression induced with tamoxifen; inhibition, % at 2 µM; 130,000 compounds, 0.9% hits; AID 1273;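 active means inhibition above the mean plus 3 SD, with well images judged a real hit on visual review, cut at about 60% in these data, passing the limit was not always enough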
The depositor's hits bear a star; i = inactive; u = inconclusive; x = not tested or not shown; + = active, no number. A selection: hits, their analogues and other compounds. The true share with any hit is near 9.6%.

SMILES	Lmaj promast	Ins promoter up	HCT116 PTEN-null	bCat KO growth	Autophagy HCS	Insulin prom inh
O=C(COc1ccccc1)NCCSCc1ccc(Cl)cc1	44.2	-0.11	96.1	90.2	i	11.1
CCN(CC)CCNC(=O)c1ccc(NC(=O)c2cn(-c3ccccc3)nc2-c2cccs2)cc1	100.4*	0.79	x	x	+	x
O=S(=O)(NCC(c1cccnc1)N1CCN(Cc2ccccc2)CC1)c1ccccc1 (configuration not stated)	82.5*	-0.73	91.6	87.6	i	x
COc1cccc(NC(=S)N(CCCN2CCOCC2)C(C)c2cc3ccccc3o2)c1 (configuration not stated)	97.0*	-1.51	x	x	i	-33.3
O=C1C2N=NN(CC(=O)N3N=C(c4ccccc4)CC3c3ccc([N+](=O)[O-])cc3)C2C(=O)N1c1ccccc1 (configuration not stated)	1.2	-0.1	x	x	i	x
CCOc1ccc2[nH]c(=O)c(CN(CCN3CCCC3)C(=S)Nc3ccccc3OCC)cc2c1	98.1*	-0.12	x	x	i	x
CCOc1cc(C)c(Cl)cc1S(=O)(=O)NCc1ccc2c(c1)OCO2	100.3*	-0.53	63.9	61.9	i	-42.9
Cc1ccc2cccc(OCCOCCOc3ccccc3Br)c2n1	66.7*	0.8	59.9	52.0	i	-10.3
Oc1c(CN2CCCCC2)cc(COCc2ccccc2)c2cccnc12	100.5*	u	2.2*	1.7*	i	0.0
O=C1/C(=C/c2cccnc2)SC(=S)N1C1CCS(=O)(=O)C1 (configuration not stated)	92.2*	-0.26	19.0	22.9	i	-35.7
CCOc1cc(/C=N/NS(=O)(=O)c2ccc(OC)cc2)ccc1OCCN1CCOCC1	-1.7	-0.28	109.6	96.7	i	-53.3
CCOc1cccc(OCCCOc2ccccc2)c1	-3.7	0.01	88.0	94.6	i	13.9
COc1cc(CNCc2cccs2)ccc1OCC(N)=O	-2.9	x	90.5	99.0	i	-2.4
O=S(=O)(c1ccc(F)cc1)N1CN(Cc2ccco2)c2nc3ccccc3nc21	96.7*	-0.59	93.1	86.9	i	0.0
FC(F)(F)c1ccc(N2CCN(Cc3ccc4c(c3)OCO4)CC2)nc1	-0.3	0.41	83.5	93.0	i	-13.3
O=C(CSc1nnc(C2CCCCC2)o1)N1CCCCC1	-3.0	-1.1	94.4	91.0	i	x
CCOc1cc2c(cc1C=O)OC(C)C2 (configuration not stated)	9.2	0.13	x	x	i	x
CCN(CC)S(=O)(=O)c1ccc(NS(=O)(=O)c2ccc(F)cc2)cc1	6.6	0.9	86.0	98.9	i	6.7
CC(Sc1nc2ccccc2n1C)C(=O)NC(c1ccccc1)c1ccccc1 (configuration not stated)	99.8*	x	72.9	81.6	i	-354.1
COc1cccc(-n2cnc3sc4c(c3c2=O)CCC4)c1	-4.3	0.67	x	x	i	x
NC(=O)C12CCCC(Br)(CCC1)C2	x	-0.06	x	x	x	x
CCNc1ccc(Br)cc(C(=O)/C=C/c2ccccc2Cl)c1=O	98.6*	x	x	x	i	i
CN(C)C(=O)CSc1nc(-c2ccccc2)nc2c1CCCC2	8.9	x	38.4	38.1	i	-166.7
COC(=O)C1=C(N)OC2=C(C(=O)CC(C)(C)C2)C1c1cccnc1 (configuration not stated)	50.5*	x	108.7	98.8	i	21.2
Cc1cccc(NC(=O)NNC(=O)c2ccc(C)c([N+](=O)[O-])c2)c1	2.4	0.25	x	x	i	x
SMILES	Lmaj promast	Ins promoter up	HCT116 PTEN-null	bCat KO growth	Autophagy HCS	Insulin prom inh
Cc1ccc(C)c(OCC(=O)Nc2nonc2NC(=O)COc2cc(C)ccc2C)c1	-1.1	1.06	76.2	84.3	i	37.5
Cc1c(Nc2cc(N3CCOCC3)c3nonc3c2[N+](=O)[O-])c(=O)n(-c2ccccc2)n1C	4.9	-0.16	x	x	i	x
Cc1cc(C)cc(C(=O)N2CC(=O)Nc3ccccc32)c1	13.0	-2.37	15.8	18.1	+	-192.9
CCOc1cccc(-c2nnc3sc(-c4ccco4)nn23)c1	-3.8	-0.01	101.1	100.0	i	x
CCOC(=O)c1ccc(NC(=S)N(CCCN(CC)CC)Cc2ccco2)cc1	99.7*	x	105.5	84.2	i	-62.5
CC1=NOC(=O)/C1=C\c1ccc(-c2ccc(Cl)c(C(=O)O)c2)o1	-4.8	-0.07	x	x	i	40.0
COc1ccc(C(=O)C2CCCN(Cc3ccc(C#CCCO)cc3)C2)cc1F (configuration not stated)	50.0*	0.09	x	x	i	8.3
NC(=O)c1cccnc1Nc1cccc([N+](=O)[O-])c1	-5.2	-0.11	x	x	i	x
C=CCc1ccc(OCC(O)CN2CCCCC2)c(OC)c1 (configuration not stated)	77.8*	-1.22	107.7	105.7	i	-116.7
CC1CCN(c2c(NCC3CCC(C(=O)NCCC4=CCCCC4)CC3)c(=O)c2=O)CC1 (configuration not stated)	x	1.47	x	x	x	x
CN1CCC(N2CCN(c3cccc(C(F)(F)F)c3)CC2)CC1	100.1*	-0.2	92.3	91.4	i	19.4
COc1ccc(-n2cnc3c(sc4nc(N5CCOCC5)c5c(c43)CCCC5)c2=O)cc1	87.3*	x	x	x	i	x
CN1CCN(C(=O)c2ccc3ccccc3c2)CC1	87.0*	1.26	99.3	107.3	x	x
CCOc1cccc(OCCNC2CCCC2)c1	80.0*	-0.06	x	x	i	x
CC(C)NC(=O)c1ccc2c(=O)n(C3CCCC3)c(=S)[nH]c2c1	1.0	-0.87	82.7	92.8	i	x
Cc1ccc(S(=O)(=O)NCc2ccc3c(c2)cc(C)n3C)cc1	-2.9	1.47	102.4	100.1	i	x
CC[n+]1c(/C=C2\Sc3ccccc3N2C)ccc2cccc(C)c21	100.5*	u	x	x	u	x
CC1CN(CCCCOc2ccc3ccccc3c2)CC(C)O1 (configuration not stated)	90.2*	-0.78	92.6	79.6	i	35.3
O=C(NCCNC(=O)c1ccc([N+](=O)[O-])cc1)c1ccncc1	0.8	0.39	x	x	i	-28.6
O=C(Nc1ccccc1F)N1CCCC1c1cccnc1 (configuration not stated)	x	0.23	x	x	x	x
CCN(CC)S(=O)(=O)c1cccc(NC(=O)c2ccccc2Br)c1	-3.3	-0.03	x	x	i	76.9*
Cc1nn(C(C)(C)C)c(NC(=O)c2ccc(Cl)cc2Cl)c1Br	x	0.23	x	x	x	x
COCCCNCCCCOc1ccccc1-c1ccccc1	97.7*	-0.65	61.9	58.2	i	-24.1
CCN(CC)S(=O)(=O)c1ccc(-c2nnco2)cc1	-7.6	-0.07	98.2	95.0	i	x
Clc1ccc(CN=C(Nc2ccccc2)NC2CCCCC2)cc1	95.3*	-1.36	x	x	i	x
Cc1ccc(/C=N/NC(=O)CSc2nc3ccccc3n2Cc2ccccc2)o1	12.7	0.57	102.7	101.9	i	x
COc1ccccc1NS(=O)(=O)c1cccc(NC(=S)NCCN2CCOCC2)c1	7.3	1.32	102.4	90.7	i	30.8
O=C(NCCSCc1c(F)cccc1Cl)c1ccc(CN2CCOCC2)cc1	80.2*	-0.14	90.2	82.6	i	-16.7
O=C(Nc1ccccn1)c1ccc([N+](=O)[O-])o1	99.4*	-0.37	18.2	21.3	i	-13.3
CCN1CCN(CC(O)COC(c2ccccc2)c2ccccc2)CC1 (configuration not stated)	0.1	0.65	x	x	i	-6.7
